From PubChem
The sample as a whole holds a higher share of hits than the screen did.
Tg IFNy HTS = blocks Toxoplasma gondii growth in the presence of IFN-gamma; Toxoplasma gondii growth in IFN-gamma-treated host cells; active compounds read low; activity change, negative = inhibition, % (test concentration not listed); hit rate 3.8% among 69,000; in the data active = activity change below about -70%, passing the limit was not always enough;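 note: host cells are HeLa cells infected with Toxoplasma gondii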
Large screens that a line does not name were inactive; ! = not confirmed by another sample.

COc1cncc(C(=O)Nc2ccc(C)c(F)c2)c1	none
O=C(Cc1cccs1)N1CCC(n2nnc(-c3ccc(F)cc3)n2)CC1	none
Cc1cc(C)c(S(=O)(=O)N2CCC3(CC2)Nc2ccccc2-n2cccc23)cc1C	none
c1ccc(CN2CCC(Cn3cnnc3)C2)cc1 (configuration not stated)	none
Cc1ccc2c(C)c(C(=O)N3CCC4(CN(C)C(=O)O4)C3)oc2c1 (configuration not stated)	none
Cc1cccc(-c2cnc(C)nc2C2CCCN(C(=O)/C=C/c3cc(F)ccc3F)C2)c1 (configuration not stated)	Tg IFNy HTS -73.4
Cc1cc2ncc(-c3ccccc3)nc2cc1C	none
CNC(=O)c1cc(=O)n(CC(=O)Nc2ccccc2Cl)c2ccccc12	none
COc1ncc(C(=O)N2CCOC(c3ccc(Cl)c(Cl)c3)C2)cn1 (configuration not stated)	none
COc1ccc(-c2noc(CC(=O)NCc3ccccc3)c2-c2ccc(OC)cc2)cc1	none
O=C1CCCc2c1c1ccccc1n2Cc1ccccc1	none
O=C(CCC1CCCC1)N1CCC2(CC1)Nc1ccc(Cl)cc1-n1cccc12	none
Cc1ccc(CCNC(=O)CCC2Nc3c4ccccc4nc(=S)n3C2=O)cc1 (configuration not stated)	none
Cc1nn(-c2ccccc2)c2nc(-c3ccncc3)cc(C(F)(F)F)c12	none
CCOCC12CCCOC1CCN(Cc1ccc(C)s1)C2 (configuration not stated)	Tg IFNy HTS -88
COc1ccccc1NC(=O)CSc1nc2ccccc2n1CC(=O)N1CCOCC1	none
Nc1nnc(CCCNC(=O)CN2CCOc3ccccc3C2)s1	none
COc1ccc(C(=O)N2C[C@H]3[C@@H](c4ccccc42)[C@@H](CO)N3Cc2ccccc2Cl)cc1	none
CO[C@H]1CN(C)C(=O)c2cc(NC(=O)c3cccc(F)c3)ccc2OC[C@@H](C)N(C)C[C@H]1C	none
CN(Cc1cnn(-c2ccc(F)cc2)c1)Cc1cn(C)nc1-c1ccccc1F	none
CCc1cc(-c2cccc(-n3cccn3)c2)ccc1NC(C)=O	none
O=c1[nH]n(CCO)c(=O)c2cccnc12	none
Cc1cc(C)n(-c2nc(-c3ccccc3)cc(-c3ccccc3)n2)n1	none
Nc1[nH]nc2nc(C3CCNC3)ccc12 (configuration not stated)	none
COc1ccc2c3c(n(C)c2c1)[C@@H](CO)N(C(=O)Nc1ccc(F)cc1)CC31CCN(Cc2ccccn2)CC1	none
Cn1cccc1C(=O)N1Cc2nccn2CC(CN2CCCC2)C1 (configuration not stated)	none
Oc1cccc(CN2CCN(c3nccc(CCC(F)(F)F)n3)CC2)c1	none
Cc1ccc(S(=O)(=O)N2CCC3(CC2)CN(c2ccccc2)C3=O)cc1	none
C[C@@H]1CCCCO[C@H](CN(C)S(=O)(=O)c2ccc(Cl)cc2)[C@@H](C)CN([C@@H](C)CO)C(=O)c2cc(NC(=O)Nc3ccc(C(F)(F)F)cc3)ccc2O1	none
COc1ccc(OCC(=O)N2CCC3(CC2)Nc2cc(OC)ccc2-n2cccc23)cc1	none
Cc1nc(-c2ccc(F)cc2)sc1CCNC(=O)c1cccc(C(F)(F)F)c1	Tg IFNy HTS -73.8
CCc1ccc(Nc2nc(C(=O)NCc3ccc(C)cc3)nc3ccccc23)cc1	none
COCCSc1nnc(NC(=O)c2ccco2)s1	none
CO[C@@H]1CN(C)C(=O)c2cc(NC(=O)c3ccc(Oc4ccccc4)cc3)ccc2OC[C@H](C)NC[C@@H]1C	Tg IFNy HTS -97
Cc1cncc(C(=O)N2CC[C@@H]3[C@H]2CCN3S(C)(=O)=O)c1	none
COc1cc2c(cc1OC)C(c1c(-c3ccccc3)noc1C)=NCC2	none
COc1ccc(-c2nc(C)c(CCNS(=O)(=O)c3cc(F)ccc3F)s2)cc1	none
C=CCn1c2c(ccc1=O)CC(NC(=O)N1CCCC1)CC2 (configuration not stated)	none
CCc1cc(=O)oc2cc3occ(-c4ccc(OC)c(F)c4)c3cc12	Tg IFNy HTS -78.3
N#Cc1c(N2C(=O)C3C4c5ccccc5C(c5ccccc54)C3C2=O)sc2c1CCC2 (configuration not stated)	Tg IFNy HTS -79
COc1ccc(CCNC(=O)COc2ccc(Br)c(C)c2)cc1OC	none
O=C(O)c1ccc(NC(=NCCc2ccccc2)N2CCN(c3ncnc4ccccc34)CC2)cc1	none
CCOc1ccc(-c2nc3c(s2)CN(C(=O)Nc2ccccc2CC)CC3)cc1	none
CN(C)c1nc(-c2cnn(C)c2)nc2c1CN(Cc1cccc(C#N)c1)CC2	none
CC1CCN(S(=O)(=O)c2ccc3c(c2)CCC(=O)N3CC(=O)Nc2ccccc2)CC1	none
O=C(NCCc1csc(-c2ccc(F)cc2)n1)C(=O)Nc1ccc(F)cc1F	none
Cc1ccc(NC(=O)c2c(O)c3cccnc3n(-c3ccc(F)cc3)c2=O)cc1F	none
O=C(OCC(O)CNC12CC3CC(CC(C3)C1)C2)C12CC3CC(CC(C3)C1)C2 (configuration not stated)	Tg IFNy HTS -89
COCCN1C(=O)N(Cc2ccccc2)C2(CCN(Cc3ccco3)CC2)C1=O	none
CCS(=O)(=O)N1CCC2(CC1)OC(=O)C(C)=C2C(=O)NCc1ccccc1OC	none
C[C@@H]1CN([C@@H](C)CO)C(=O)Cc2cc(N(C)C)ccc2O[C@H]1CN(C)Cc1ccc(-c2ccccc2)cc1	none
CC1(O)C(O)C(CO)OC1n1ccc(N)nc1=O (configuration not stated)	none
Cc1oc(-c2ccc(NC(=O)c3ccc(Cl)cc3)cc2)nc1Cn1cccn1	Tg IFNy HTS -85
Cc1ccc2nc(COCC(=O)Nc3ncc(Cc4ccccc4)s3)[nH]c2c1	none
O=C(CN1CCC(c2nc3ccccc3[nH]2)CC1)N1CCCc2ccccc21	none
N#Cc1cccc(-c2ccc(C3[C@@H]4CN(C(=O)c5ccc6c(c5)OCO6)C[C@H]3N4)cc2)c1 (some centres not stated)	Tg IFNy HTS -74.8!
CCc1ccc(CNC(=O)c2nc(Nc3ccc(C)cc3)c3ccccc3n2)cc1	none
CC(CCCC(C)(C)O)CCN1CCC2(CC1)C(=O)NCCCN2C (configuration not stated)	none
O=C(c1ccc(Br)o1)N1CCC2(CC1)Nc1cc(F)ccc1-n1cccc12	none
Cc1ccc(NC(=O)c2ccccc2)c(NC(=O)c2ccc(CN(C)C)o2)c1	none
CCCCc1cc(C)c2[nH]c(=O)cc(C)c2c1	Tg IFNy HTS -88
Cc1cc(C)n(-c2ncnc3sc(-c4ccccc4)cc23)n1	Tg IFNy HTS -94
CC(=O)NCC(=O)N1Cc2cc(-c3ccn[nH]3)ccc2C1c1cnco1 (configuration not stated)	none
CC(=O)Nc1ccc(-c2c(-c3ccccc3)ncn2Cc2ccccn2)cc1	none
Cc1cnc(C)c(N2CCN(Cc3c(CO)cnc(C)c3O)CC2)n1	none
COc1cc2c(cc1OC)CN(Cc1c(C(C)C)[nH]c3ncccc13)CC2	none
O=c1[nH]c(=O)n([C@H]2CC(O)[C@@H](CO)O2)cc1C(F)(F)F (some centres not stated)	none
COc1ccc(-c2nc3c(s2)CN(S(=O)(=O)c2ccc(C(C)C)cc2)CC3)cc1	none
CC1(C)Cc2c(sc3ncnc(N)c23)CO1	none
Cc1cccc(NC(=O)N2CCC(c3nc(C(=O)N(C)C)c(C)o3)CC2)c1C	none
COc1ccc2c(c1)NC1(CCN(C(=O)Cc3ccc(F)cc3)CC1)c1cccn1-2	Tg IFNy HTS -84
CO[C@H]1CO[C@@]2(CCCN(C(=O)c3ccc4ncccc4c3)C2)C1	none
CN(C)c1ccc(CNC(=O)c2nc(Nc3ccc(F)cc3)c3ccccc3n2)cc1	none
